# Rows were chosen to be rich in hits. Some 19% of all compounds tested hit in one or more screens of this group.
# DT40 TDP1 CPT = growth inhibition of DT40 Tdp1-/-;hTDP1 cells with camptothecin (screen for TDP1 inhibitors); chicken DT40 Tdp1-/-;hTDP1 cells + 20 nM CPT, ATP luminescence, 48 h; Potency, µM (titrated, usually from 46.2 µM), for inactives: at the top dose activity change, negative = growth inhibition, usual class: inhibitors; actives 12% (n = 420,000); AID 686979; further: potency means the concentration at half of the fitted maximal effect; on the % scale 0 is the no-effect control and ±100 the full control effect; nearly all actives have a fitted effect of over 55% in size
#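 Cell growth measured by CellTiter-Glo luminescence after a minimum 48 h, 37 C compound exposure with 20 nM CPT in Tdp1-knockout DT40 cells stably expressing hTDP1, seeded 400/well; qHTS titration format.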
# ASM inhibitor = inhibitors of human secretory acid sphingomyelinase; actives 0.006% (n = 340,000); placental ASM, HMU-PC fluorogenic substrate, 60 min; Potency, µM (doses to about 57.5 µM), for the others: top-dose activity change, negative = inhibition, most hits filed as inhibitors; P17405; AID 504937; further: potency means the concentration at half of the fitted maximal effect
# Target sequence (P17405 47-631 limits assumed): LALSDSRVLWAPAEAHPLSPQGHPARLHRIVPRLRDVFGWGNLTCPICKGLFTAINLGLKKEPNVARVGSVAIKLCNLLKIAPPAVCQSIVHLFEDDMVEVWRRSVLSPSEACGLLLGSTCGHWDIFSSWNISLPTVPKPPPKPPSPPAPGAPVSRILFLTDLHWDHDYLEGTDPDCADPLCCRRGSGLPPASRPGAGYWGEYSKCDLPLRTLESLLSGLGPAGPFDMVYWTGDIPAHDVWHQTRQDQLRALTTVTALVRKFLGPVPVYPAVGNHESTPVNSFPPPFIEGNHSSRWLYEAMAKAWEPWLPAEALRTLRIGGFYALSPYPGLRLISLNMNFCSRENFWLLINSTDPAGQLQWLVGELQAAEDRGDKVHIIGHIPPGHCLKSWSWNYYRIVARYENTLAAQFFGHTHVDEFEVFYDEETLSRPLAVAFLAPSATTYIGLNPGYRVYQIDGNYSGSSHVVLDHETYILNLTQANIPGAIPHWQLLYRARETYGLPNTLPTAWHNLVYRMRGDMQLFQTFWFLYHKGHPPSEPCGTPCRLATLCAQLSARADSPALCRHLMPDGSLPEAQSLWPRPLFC
#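 qHTS format. ASM enzyme prepared from human placenta hydrolyses the fluorogenic substrate HMU-PC0 (9 uM final) over 60 min at 37 °C after a 10 min compound preincubation.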
# HepG2 viability = HepG2 cytotoxicity, counter-screen for TGF-b inhibitors. HepG2 CAGA-GFP viability, ATP luminescence, 18 h. Potency, µM (doses to about 46.1 µM), inactives show at the highest dose activity change, negative = cytotoxicity, usual class: cytotoxic. actives 0.76% (n = 410,000); further: potency means the concentration at half of the fitted maximal effect
#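 HepG2 CAGA-GFP cells (1000/well, DMEM with 1% FBS) received compound, then TGF-beta at 500 pg/mL final, and were incubated 18 hours at 37 degrees C. Viability was read by CellTiter-Glo luminescence. Media-only wells were set as complete cell-killing and DMSO as no toxicity.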
# IL-1B inflam inh = inhibitors of inflammasome signaling (IL-1 beta secretion); THP-1 LPS/ATP IL-1B secretion, AlphaLISA, 16 h; hits give low values; activity change, % at 57.5 µM; actives 4.7% (n = 360,000); AID 743279; in the data active means activity change below about -50%; inconclusive means mostly about -30% to -49%; further: on the % scale 0 is the no-effect control and ±100 the full control effect
#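 THP-1 cells pretreated 1 hr with compounds (up to 57.5 uM final), then stimulated with LPS (250 ng/mL final) plus ATP (1.25 mM final); secreted IL-1B measured by AlphaLISA after 16 hr, decreased signal indicating inhibition.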
# TGFb SMAD3 inh = inhibitors of TGF-b signaling; HepG2 CAGA-GFP TGF-b/SMAD3 reporter, GFP fluorescence, 18 h; TGF-beta stimulated, 500 pg/mL final; Potency, µM (doses to about 46.1 µM), for the others: at the top dose activity, negative = inhibition, actives largely listed as inhibitors; actives 1.2% (n = 410,000); AID 588855; further: potency means the concentration at half of the fitted maximal effect; on the % scale 0 is the no-effect control and ±100 the full control effect; nearly all actives have a fitted effect of over 65% in size
#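 HEPG2 CAGA-GFP cells (1000/well, DMEM with 1% FBS) were pre-incubated 2 h at 37 degrees C, given compound by pin tool, then stimulated with TGF-beta at 500 pg/mL final for 18 h before per-cell GFP fluorescence imaging.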
# TDP1 cell noCPT = qHTS for Inhibitors of human tyrosyl-DNA phosphodiesterase 1 (TDP1): qHTS in cells in absence of CPT; AID 686978, 2013; Potency, µM (doses to about 46.2 µM), inactives show at the top dose activity change, negative = growth inhibition, usual class: inhibitors; DT40 Tdp1-/- hTDP1 cells, no CPT, ATP luminescence, 48 h; actives 15% (n = 420,000); further: potency means the concentration at half of the fitted maximal effect; on the % scale 0 is the no-effect control and ±100 the full control effect; nearly all actives have a fitted effect of over 55% in size
#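 Cells were dispensed at 400 per well, compounds added by pin tool, plates incubated ≥48 hr at 37 °C, then CellTiter-Glo added for 30 min at room temperature before luminescence reading. Line: DT40 Tdp1-/- complemented with hTDP1; camptothecin omitted.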
# * hit, by the source's call; u = inconclusive; x = no result shown. Unless noted, the call rests on the fitted dose curve; in most records, active means well fitted curve in the direction sought with a large enough effect; inconclusive means small, poorly fitted or top-dose-only effect, or another doubt; inactive means no such curve, though single readings can be large; an effect the other way counts as inactive or inconclusive.
SMILES,DT40 TDP1 CPT,ASM inhibitor,HepG2 viability,IL-1B inflam inh,TGFb SMAD3 inh,TDP1 cell noCPT
COc1cc(C)c(Cl)cc1S(=O)(=O)n1cnc(C)c1,-7%,-1%,-18%,8,-3%,-13%
CC(=O)OCC(=O)[C@@]1(O)CCC2C3CCC4=CC(=O)CC[C@]4(C)C3[C@@H](O)C[C@@]21C (some centres not stated),u,x,x,x,x,-30%
COc1ccccc1-c1cncnc1NCc1cccc(C)c1,u,x,x,x,x,21µM*
Clc1ccc2nc(C3CCCCC3)c(Cc3ccccc3)n2c1,-7%,x,-11%,28,-20%,-28%
CC1CCN(S(=O)(=O)c2cccc(C(=O)NC3CCCC3)c2)CC1,u,0%,-6%,3,-15%,u
O=C(O)C1=CCNCC1,-1%,-2%,0%,-14,5%,20%
COC(=O)c1c(NC(=O)Cc2coc3ccc(C)cc23)sc2c1CCC2,u,x,-2%,x,-1%,u
COc1ccc(N2CCN(C(=O)CCn3cnc4onc(-c5ccc(F)cc5)c4c3=O)CC2)cc1,23µM*,x,-8%,x,-2%,u
CC1=NC(Nc2nc(C)c3ccccc3n2)=NC(C)(C)C1,21µM*,-2%,-22%,-100*,0%,16µM*
C(=N\Nc1nc2ccccc2s1)/c1cccs1,16µM*,-2%,-25%,u,u,u
OC(CN1CCC(Cc2ccccc2)CC1)c1ccccc1 (configuration not stated),-5%,1%,5%,0,23%,0%
COC(=O)c1ccc2nc(C3CCCCC3)c(Cc3cccc(Cl)c3)n2c1,u,x,-27%,12,u,16µM*
Cc1ccc(S(=O)(=O)N2C[C@@H]3CCCC[C@@H]3[C@@H](C)[C@H]2CC(=O)c2ccccc2)cc1,15µM*,1%,-4%,7,-7%,13µM*
Cc1ccc(CNC(=O)C2CCCN(S(=O)(=O)c3cccc4nsnc34)C2)cc1 (configuration not stated),0%,x,-2%,x,-11%,-14%
CCn1nc(NS(=O)(=O)c2ccccc2)c2cc3ccccc3nc21,23µM*,2%,-9%,42,-24%,u
COc1cccc(NC(=O)NC2CCCCC2C)c1 (configuration not stated),-19%,2%,-6%,-12,-1%,-10%
Cc1ccc(C)c(N(C)C(=O)c2coc(=O)c3ccccc23)c1,u,4%,1%,1,-7%,23µM*
O=C1C2=C(S[C@@H]3O[C@H](CO)[C@@H](O)[C@H](O)[C@H]3O2)C(=O)c2ccccc21,0.65µM*,x,x,x,x,0.65µM*
CC(=O)N1CCN(S(=O)(=O)c2cccc(C(=O)Nc3nccs3)c2)CC1,-23%,3%,-33%,30,-26%,u
CCN(Cc1ccccc1OC)CC1CCCN(CCc2cccc(OC)c2)C1 (configuration not stated),15µM*,3%,-57%,u,-14%,u
Cc1ccc(S(=O)(=O)c2cn(CC(=O)Nc3ccc(F)cc3)c3cc4c(cc3c2=O)OCO4)cc1,-2%,x,1%,x,-13%,-17%
O=C(CNC(=O)c1ccccc1Br)N/N=C/c1ccc(O)cc1,-4%,1%,0%,22,2%,10%
CCNC(=S)N(Cc1ccco1)Cc1cc2cc3c(cc2[nH]c1=O)OCCO3,u,13%,4%,46,-9%,u
Cc1ccc(NCc2cccn2-c2nnc(N3CCC(C(=O)NCCc4ccccc4)CC3)s2)cc1,u,x,-2%,x,x,u
Cc1ccc2nc(N(CCCN(C)C)C(=O)c3ccc4ncsc4c3)sc2c1,16µM*,5%,-37%,0,2%,u
SMILES,DT40 TDP1 CPT,ASM inhibitor,HepG2 viability,IL-1B inflam inh,TGFb SMAD3 inh,TDP1 cell noCPT
CCOC(=O)c1c(C)[nH]c(C)c1S(=O)(=O)N(C)CC(=O)N1CCN(c2cccc(C)c2C)CC1,18µM*,x,-33%,x,u,u
Cc1nn2c(NCCCn3ccnc3)cc(C(C)C)nc2c1-c1ccccc1,u,5%,-37%,x,14%,u
C#CCn1c(=NC(=O)c2ccc(Cl)s2)sc2cccc(OC)c21,u,148%,-10%,35,-3%,u
CCOC(=O)C1CCCN(C(=O)C2CCN(Cc3nc(-c4ccc(Cl)cc4)oc3C)CC2)C1 (configuration not stated),u,0%,-35%,-24,u,21µM*
Clc1ccc(NNc2ccnc3cc(Cl)ccc23)cc1,u,-7%,-9%,-30,4%,u
Cc1ccc(NC(=S)N(CCCN2CCN(C)CC2)Cc2cccs2)cc1C,-10%,1%,-32%,-61*,7%,-28%
CC1CCC(NC(=O)Cn2c3c(c(-c4ccccc4Cl)cc2=O)CCC3)CC1 (configuration not stated),16µM*,1%,-29%,-16,0%,13µM*
CCN(Cc1nc(-c2ccccc2)no1)C(=O)c1ccc2c(c1)OCO2,1%,1%,13%,27,5%,-19%
Cc1ccc(NC(=O)C2CCCC2)cc1S(=O)(=O)N1CCOCC1,4%,-1%,-14%,-6,-23%,8%
Cc1ccc(CNc2nc(NCC3CC3)nc3ccsc23)c(C)c1,9.2µM*,x,-95%,-19,u,10µM*
CC(C)N(Cc1nccn1C)C(=O)C1CCC(=O)N(CCc2ccccc2)C1 (configuration not stated),-2%,x,-30%,14,-23%,7%
C=CCC1C=CCC(CC=C)N1C(=O)c1ccccc1[N+](=O)[O-] (configuration not stated),13µM*,-1%,-3%,-19,-4%,u
COc1ccc(OCC(O)Cn2c(Nc3cccc(C)c3)nc3c2c(=O)n(C)c(=O)n3C)cc1 (configuration not stated),u,-25%,31%,33,17%,15µM*
O=C1OCC2=C1C(c1ccc(F)cc1)c1cc3c(cc1N2)OCO3 (configuration not stated),0.16µM*,13%,5%,56,u,0.033µM*
CC(C)NC(=O)C1(C)CCN1CCC(=O)c1ccccc1 (configuration not stated),13µM*,x,3%,8,-20%,13µM*
